# An excerpt weighted towards active compounds, which were near 19% of everything screened.
# BCR signal inh = chronic active BCR signaling inhibition. Potency, µM (top dose mostly 46.1 µM), for inactives: at the top dose activity change, negative = inhibition, actives largely listed as inhibitors. actives 0.05% (n = 340,000). AID 493014. ABC-DLBCL IkBa-CBG/CBR reporter, luminescence ratio, 4 h; active means well fitted inhibition curve with a large enough effect in the signal ratio, with a control signal flat, not every such curve was filed as active; inconclusive means small, poorly fitted or top-dose-only effect, or effect the other way, or a change in a side signal; the % refers to the signal ratio;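 further: potency means the concentration at half of the fitted maximal effect; plate controls were basal doxycycline-induced cells for no effect and cells given 10 µM MG132 for full effect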
#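 Compounds up to 46 uM were incubated four hours with TMD8 cells whose green CBG68 luciferase is fused to IkappaBalpha; red CBR luminescence normalised the signal, and concentration-effect curves were fitted to fusion, red and ratio data.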
# IL1B secr inh = inhibitors of inflammasome signaling (IL-1 beta secretion); THP-1 LPS/ATP IL-1B secretion, AlphaLISA, 16 h; hits give low values; actives 4.7% (n = 360,000); activity change, % at 57.5 µM; AID 743279; in the data active means activity change below about -50%; inconclusive means mostly about -30% to -49%; further: on the % scale 0 is the no-effect control and ±100 the full control effect
#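 THP-1 cells pretreated 1 hr with compounds (up to 57.5 uM final), then stimulated with LPS (250 ng/mL final) plus ATP (1.25 mM final); secreted IL-1B measured by AlphaLISA after 16 hr, decreased signal indicating inhibition.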
# SW480 rereplic = inducers of DNA re-replication in SW480 colon cancer cells; SW480 DNA re-replication, Hoechst DNA content imaging, 48 h; actives 1.8% (n = 340,000); Potency, µM (top dose mostly 46.1 µM), for the others: top-dose re-replication activation, actives largely listed as activators; further: potency means the concentration at half of the fitted maximal effect; % of control where 0% means no effect; nearly all actives have a fitted effect of over 55% in size
#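 First, 250 cells per well were seeded. Next, compound or vehicle (23 nL) was pinned in, plates sat 48 hr at 37 C. Finally Hoechst was added for 40 min before fluorescence scanning.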
# DT40 TDP1 no CPT = qHTS for Inhibitors of human tyrosyl-DNA phosphodiesterase 1 (TDP1): qHTS in cells in absence of CPT; DT40 Tdp1-/- hTDP1 cells, no CPT, ATP luminescence, 48 h; Potency, µM (titrated, usually from 46.2 µM), without a hit: at the top dose activity change, negative = growth inhibition, hits mostly inhibitors; AID 686978, 2013; actives 15% (n = 420,000); further: potency means the concentration at half of the fitted maximal effect; on the % scale 0 is the no-effect control and ±100 the full control effect; nearly all actives have a fitted effect of over 55% in size
#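 No-CPT arm: Tdp1-/-;hTDP1 DT40 cells (400/well) plus compounds, incubated ≥48 hr at 37 °C. Readout CellTiter-Glo luminescence.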
# DT40 TDP1 CPT = DT40-hTDP1 cell growth loss with CPT; AID 686979; actives 12% (n = 420,000); Potency, µM (series often up to 46.2 µM), for inactives: at the highest dose activity change, negative = growth inhibition, hits mostly inhibitors; chicken DT40 Tdp1-/-;hTDP1 cells + 20 nM CPT, ATP luminescence, 48 h; further: potency means the concentration at half of the fitted maximal effect; on the % scale 0 is the no-effect control and ±100 the full control effect; nearly all actives have a fitted effect of over 55% in size
#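 Cell growth measured by CellTiter-Glo luminescence after a minimum 48 h, 37 C compound exposure with 20 nM CPT in Tdp1-knockout DT40 cells stably expressing hTDP1, seeded 400/well; qHTS titration format.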
# MCF10A rerep = inducers of DNA re-replication in MCF 10A breast cells. MCF 10A DNA re-replication, Hoechst nuclear intensity, 48 h. Potency, µM (highest dose often 46.1 µM), without a hit: at the highest dose activity, positive = re-replication, most hits filed as activators. actives 2.9% (n = 350,000); further: potency means the concentration at half of the fitted maximal effect; % of control where 0% means no effect; nearly all actives have a fitted effect of over 50% in size
# * hit, by the source's call; ? = inconclusive; · = no result shown; [ ] = another dose, or the depositor's remark. Unless noted, the call rests on the fitted dose curve; in most records, active means well fitted curve in the direction sought with a large enough effect; inconclusive means small, poorly fitted or top-dose-only effect, or another doubt; inactive means no such curve, though single readings can be large; an effect the other way counts as inactive or inconclusive.
SMILES,BCR signal inh,IL1B secr inh,SW480 rereplic,DT40 TDP1 no CPT,DT40 TDP1 CPT,MCF10A rerep
O=C(c1ccccc1)c1ccc(N2CCOCC2)c(NC(=O)c2ccco2)c1,?,-21.0,-0.4%,20.6µM*,?,?
COc1ccc(CNC(=O)c2cccc(-c3ccc(C)c4ccccc34)n2)cc1,-9.5%,12.0,?,18.4µM*,?,?
Cc1ccccc1Cn1c(=O)n(-c2ccc(Cl)cc2)c(=O)c2c3c(sc21)CCCC3,·,·,·,-9.1%,-0.8%,·
O=C(Nc1cc(Sc2ccccn2)cc([N+](=O)[O-])c1)c1ccc(Cl)cc1,3.3%,-65.8*,-2.8%,23.1µM*,?,?
COc1cc(C(=O)Nc2ccc(S(=O)(=O)N3CCCCC3)cc2)ccc1OCC(=O)N1CCOCC1,·,30.7,-8.3%,-9.1%,-19.9%,-4.1%
COC(=O)c1c(SCC(=O)NC2CCCCC2)[nH]c2ccccc2c1=O,0.4%,9.5,-3.0%,?,14.1%,0.2%
COc1cccc(NC(=O)CN(C)C(=O)CSc2ccc3c(c2)OCCO3)c1,?,25.2,-2.3%,-6.4%,-7.8%,-1.4%
O=C(NC1CCCCC1)C(c1cccc2ccccc12)n1c(=O)c(-c2ccco2)nc2ccccc21 (configuration not stated),·,-4.2,·,23.1µM*,16.4µM*,·
Nc1nn(-c2ccccc2)c(N)c1N=Nc1cccc(F)c1,?,15.4,5.8µM*,2.59µM*,1.64µM*,3.66µM*
COCCCNC(=O)CN1C(=O)c2cccnc2Sc2ccccc21,·,·,·,-8.8%,-7.1%,·
CCOC(=O)N1CCC(NC(=O)c2sc(-n3cccc3)nc2C)CC1,2.7%,-0.9,2.5%,-17.3%,?,1.8%
OC(c1ccc(F)cc1)c1nc(-c2cccs2)cs1 (configuration not stated),·,-4.3,·,?,-28.5%,·
O=C(Nc1sc2c(c1C(=O)NCc1cccnc1)CCCC2)c1ccco1,?,-68.0*,-8.2%,-20.9%,-22.8%,?
CC(=O)N1CCN(c2nc(-c3ccco3)c3c(c2C#N)CC(C)(C)SC3)CC1,13.9%,?,11.8%,23.1µM*,?,?
Cc1ccc(C)c(-n2c(-c3cccnc3)n[nH]c2=S)c1,-1.2%,4.5,-5.6%,-20.7%,31.6%,22.7%
COc1cc(C2c3c(oc4ccccc4c3=O)C(=O)N2Cc2ccco2)ccc1O (configuration not stated),-0.1%,-21.1,17.1%,-27.6%,-5.3%,-9.2%
O=C(Nc1ccccc1Br)c1cnn2c1NC(=C1CC1)C=C2C(F)F,·,·,·,?,-5.3%,·
Cc1ccc(OCCC(=O)OCC(=O)c2c(N)n(CC(C)C)c(=O)n(C)c2=O)cc1,0.0%,1.6,-13.2%,?,?,1.3%
O=C(Nc1ccc(F)c(Cl)c1)c1ccc2sc([C@H]3C[C@H](O)[C@@H](CO)O3)nc2c1,·,0.2,·,20.6µM*,18.4µM*,·
CCOc1cc(CNCCSc2nnnn2C)ccc1OCc1ccc(Cl)cc1Cl,·,·,·,25.9µM*,25.9µM*,·
CCCCN1CC(COCc2ccccc2)Oc2ccccc2S1(=O)=O (configuration not stated),-0.2%,-13.7,?,23.1µM*,?,1.5%
CN(C)S(=O)(=O)c1ccc(Cl)c(NC(=O)COc2ccccc2[N+](=O)[O-])c1,-1.3%,0.4,-20.9%,3.26µM*,?,5.2%
O=C(c1cccc(C(F)(F)F)c1)N1CCOC12CCN(c1ncc(C(F)(F)F)cc1Cl)CC2,·,?,-4.7%,23.1µM*,23.1µM*,1.4%
